# Test results reported in PubChem BioAssay (NCATS).
# Records with an inconclusive call do not appear. A number with no mark means an inactive call. The source made the active and inactive calls. Calls follow the shape of the dose curve; as a rule, active = well fitted inhibition curve with a large enough effect; inconclusive = small, poorly fitted or top-dose-only effect; inactive = flat fitted curve, though single readings scatter. Residues, ends and D or L forms follow the SMILES beside them. *: point of attachment. Cbz = O=C(OCc1ccccc1)*
# What was measured:
# Test in all cases: Cytotoxic Profiling of Annotated Libraries Using Quantitative High-Throughput Screening (AID 1296008); also: nearly all actives have a fitted effect of over 60% in size
# Conditions in all cases: Five cell lines viability, CellTiter-Glo ATP luminescence, 48-72 h; max response: active compounds read low
# CRL-7250 = normal cell line; test system: CRL-7250
# Summary of the method: (§1)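 Cytotoxicity was measured as CellTiter-Glo ATP luminescence, read after 10 min at room temperature. Compound treatment of the cells lasted 48 or 72 hr at 37 degrees Celsius in a qHTS format.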
# HEK293 = test system: HEK293
# Summary of the method: as §1
# HaCat = test system: HaCat
# Summary of the method: as §1
# % is scaled to controls: 0 for no effect and ±100 for the full control effect; potency is read from the fitted curve at half-maximal effect.
compound,measurement,setting,value
C=C1C[C@@]2(O)O[C@@]3(C[C@H]2C(C)C)[C@H](C)CC[C@H]13,max response,CRL-7250,-11.2%
same,max response,HEK293,0.867%
same,outcome,HaCat,inactive
NC(=O)c1cccc(-c2cccc(OC(=O)NC3CCCCC3)c2)c1,outcome,CRL-7250,inactive
same,max response,HEK293,-9.31%
same,outcome,HaCat,inactive
C=C1CCC2[C@](C)(CO)C(O)CC[C@]2(C)C1CC=C1C(=O)OCC1O (stereo partly specified),max response,CRL-7250,-1.23%
same,max response,HEK293,-3.28%
same,max response,HaCat,-3.92%
O=C(NNC(=O)c1ccc(CNS(=O)(=O)c2ccc(F)c(Cl)c2)cc1)c1ccccc1,outcome,CRL-7250,inactive
same,max response,HEK293,4.45%
same,outcome,HaCat,inactive
C[C@H](O)[C@@H]1C(=O)N2C(C(=O)O)=C(S[C@@H]3CN[C@H](CNS(N)(=O)=O)C3)[C@@H](C)[C@@H]12,max response,CRL-7250,4.32%
same,max response,HEK293,0.869%
same,outcome,HaCat,inactive
C[C@H](NC(=O)C(C#N)=Cc1cccc(Br)n1)c1ccccc1,Potency,CRL-7250,5260 nM (active)
same,Potency,HEK293,4180 nM (active)
same,Potency,HaCat,10500 nM (active)
CC(C)C[C@@H](C=O)NC(=O)[C@H](CC(C)C)NC(=O)[C@H](CC(C)C)NC(=O)OCc1ccccc1 (Cbz-Leu-Leu-Leu-aldehyde),Potency,CRL-7250,1660 nM (active)
same,Potency,HEK293,1050 nM (active)
same,Potency,HaCat,3320 nM (active)
O=c1[nH]c(=O)n([C@H]2C[C@@H](O)[C@@H](CO)O2)cc1C=CBr,max response,CRL-7250,-10.9%
same,max response,HEK293,-1.26%
same,max response,HaCat,-10.4%
Cc1cc(Nc2ncc3c(n2)N(C)C(=O)N(c2cc(NC(=O)c4cccc(C(F)(F)F)c4)ccc2C)C3)n(C)n1,Potency,CRL-7250,469 nM (active)
same,Potency,HEK293,418 nM (active)
same,Potency,HaCat,833 nM (active)
COc1cc(OC)c(NC(=O)Nc2cc(C)on2)cc1Cl,max response,CRL-7250,-0.274%
same,max response,HEK293,-18.7%
same,outcome,HaCat,inactive
CC(=O)C1=C(O)C=C2Oc3c(C(C)=O)c(O)c(C)c(O)c3C2(C)C1=O (stereo unspecified),outcome,CRL-7250,inactive
same,outcome,HEK293,inactive
same,outcome,HaCat,inactive
COc1cc([C@@H]2c3cc4c(cc3[C@@H](O[C@@H]3O[C@@H]5CO[C@@H](c6cccs6)O[C@@H]5[C@H](O)[C@@H]3O)[C@H]3COC(=O)[C@H]23)OCO4)cc(OC)c1O,Potency,CRL-7250,16600 nM (active)
same,Potency,HEK293,148 nM (active)
same,Potency,HaCat,590 nM (active)
CCCCCCCCCCCCCCCC(=O)OC[C@@H](NC(=O)C(Cl)Cl)[C@H](O)c1ccc([N+](=O)[O-])cc1,max response,CRL-7250,-9.61%
same,max response,HEK293,2.69%
same,outcome,HaCat,inactive
O=C(C[C@@H]1CC=CCCC(=O)O[C@H](c2ccccc2)CNC1=O)NCc1ccc(Cl)cc1,outcome,CRL-7250,inactive
same,max response,HEK293,-3.28%
same,outcome,HaCat,inactive
COc1ccc2cc([S+]([O-])Cc3ncc(C)c(OC)c3C)nc2c1,outcome,CRL-7250,inactive
same,max response,HEK293,1.45%
same,max response,HaCat,3.09%
CC(=O)N1CCN(c2ccc(OCc3nn(C)c(C)c3-c3cccc4c(CCCOc5cccc6ccccc56)c(C(=O)O)n(Cc5cccnc5)c34)cc2)CC1,outcome,CRL-7250,inactive
same,max response,HEK293,-15.3%
same,outcome,HaCat,inactive
CON=C(C(=O)N[C@@H]1C(=O)N2C(C(=O)O)=C(CSC(=O)c3ccco3)CS[C@H]12)c1csc(N)n1,max response,CRL-7250,4.77%
same,outcome,HEK293,inactive
same,max response,HaCat,1.07%
CC(=O)N[C@@H]1[C@H](O[C@@H]2c3ccc(c(Cl)c3)Oc3cc4cc(c3O[C@H]3O[C@H](CO)[C@@H](O)[C@H](O)[C@H]3NC(=O)CCCCCCCC(C)C)Oc3ccc(cc3Cl)C[C@H]3NC(=O)[C@H](N)c5ccc(O)c(c5)Oc5cc(O)cc(c5)[C@H](NC3=O)C(=O)N[C@H]4C(=O)N[C@H]3C(=O)N[C@@H]2C(=O)N[C@@H](C(=O)O)c2cc(O)cc(O[C@H]4O[C@H](CO)[C@@H](O)[C@H](O)[C@H]4O)c2-c2cc3ccc2O)O[C@H](CO)[C@@H](O)[C@@H]1O,outcome,CRL-7250,inactive
same,outcome,HEK293,inactive
same,max response,HaCat,2.16%
OC[C@@H](O)[C@@H](O)[C@H](O)[C@@H](O)CO,max response,CRL-7250,0.947%
same,max response,HEK293,2.06%
same,outcome,HaCat,inactive
C[C@@H](Oc1ccc2[nH]nc(C=Cc3cnn(CCO)c3)c2c1)c1c(Cl)cncc1Cl,Potency,CRL-7250,11800 nM (active)
same,Potency,HEK293,13200 nM (active)
same,Potency,HaCat,3320 nM (active)
CCN(CC)Cc1ccc2cc(COC(=O)Nc3ccc(C(=O)NO)cc3)ccc2c1,Potency,CRL-7250,7430 nM (active)
same,Potency,HEK293,418 nM (active)
same,Potency,HaCat,1300 nM (active)
Cc1cnc(Nc2ccc(N3CCN(C)CC3)cc2)nc1Nc1cccc(S(=O)(=O)NC(C)(C)C)c1,Potency,CRL-7250,1480 nM (active)
same,Potency,HEK293,4690 nM (active)
same,Potency,HaCat,296 nM (active)
O=C(O)CCCCC(CCSCc1ccccc1)SCc1ccccc1 (stereo unspecified),max response,CRL-7250,0.756%
same,max response,HEK293,-0.529%
same,outcome,HaCat,inactive
Nc1nc(=O)n([C@H]2CSC(CO)O2)cc1F (stereo partly specified),max response,CRL-7250,-8.43%
same,outcome,HEK293,inactive
same,outcome,HaCat,inactive
C[C@@H]1[C@H](C)CC[C@]2(C(=O)O)CC[C@]3(C)C(=CC[C@@H]4[C@@]5(C)C[C@@H](O)[C@H](O)[C@@](C)(CO)[C@H]5CC[C@]43C)[C@@H]12,max response,CRL-7250,-10.9%
same,max response,HEK293,-10.4%
same,max response,HaCat,2.03%
C=Cc1c(C)c2cc3nc(cc4[nH]c(cc5nc(cc1[nH]2)C(C)=C5CCC(=O)O)c(CCC(=O)OC)c4C)[C@@]1(C)C3=CC=C(C(=O)OC)[C@H]1C(=O)OC,max response,CRL-7250,1.72%
same,Potency,HEK293,11800 nM (active)
same,outcome,HaCat,inactive
CC(C)N(CC[C@H](c1ccccc1)c1cc(CO)ccc1O)C(C)C,outcome,CRL-7250,inactive
same,max response,HEK293,0.962%
same,max response,HaCat,-1.81%
